Results filed as inconclusive are left out. Activity calls are given as the source filed them. Unless noted, calls come from the whole dose curve.
Legend:
[1] = biological target: Alpha-galactosidase (Coffea arabica) (UniProt Q42656); assay: Counterscreen for Glucocerebrosidase Inhibitors: qHTS Assay for Coffee Bean alpha-Galactosidase at pH 4.5 (AID 957; active = well fitted curve in the direction sought with a large enough effect; an effect the other way counts as inactive or inconclusive;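 note: series mostly up to about 77 µM; plate controls were enzyme alone for no effect and no enzyme for full effect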)
Procedure, shortened: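 Fluorogenic qHTS at pH 4.5 (citrate buffer with Tween-20): 2 nM enzyme, 80 uM 4-MU-alpha-galactoside substrate, compound titrated 0.7 nM to 77 uM, 20 min room temperature. Glycine/NaOH stop; 4-MU read Ex 365/Em 440; Hill-equation AC50 against no-enzyme and enzyme controls.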

[2] = biological target: Alpha-galactosidase (Coffea arabica) (UniProt Q42656); assay: Counterscreen for Glucocerebrosidase Inhibitors: qHTS Assay for Coffee Bean alpha-Galactosidase at pH 5.9 (AID 998; active = well fitted curve in the direction sought with a large enough effect; an effect the other way counts as inactive or inconclusive;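 note: plate controls were uninhibited enzyme for no effect and no-enzyme basal signal for full effect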)
Procedure, shortened: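 Enzyme 2 nM + cpd (0.7 nM–77 uM titration) + 4-MU-alpha-Gal 80 uM, pH 5.9 citrate/Tween-20, RT 20 min, NaOH/glycine stop pH 10, fluor 365/440. Normalized to no-enzyme and full-activity controls; Hill-fit AC50.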

[3] = Inducers of the Endoplasmic Reticulum Stress Response (ERSR) in human glioma: Validation (AID 504836; active = well fitted curve in the direction sought with a large enough effect; an effect the other way counts as inactive or inconclusive; note: 0% is about no effect)
Procedure, shortened: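 Stably transfected U87-MG glioma cells carrying a GRP78-based luciferase sensor; 16 h compound incubation. Luminescence end-point read 10 min after Bright-Glo addition at room temperature.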

[4] = qHTS for Inhibitors of the Functional Ribonucleoprotein Complex (vRNP) of Lassa (LASV) Arenavirus: LASV Primary Screen - GLuc reporter signal (AID 1347082; calls by dose curve; tested in HEK293 reporter line; note: series mostly up to about 57 µM; % is set by controls: 0 for no effect and ±100 for the full control effect; nearly all actives have a fitted effect of over 60% in size)
[5] = qHTS for Inhibitors of the Functional Ribonucleoprotein Complex (vRNP) of Lassa (LASV) Arenavirus: Viability assay - alamar blue signal for LASV Primary Screen (AID 1347083; calls by dose curve; tested in HEK293 reporter line; note: series mostly up to about 57 µM; % is set by controls: 0 for no effect and ±100 for the full control effect; nearly all actives have a fitted effect of over 80% in size)
[6] = qHTS for Inhibitors of the Functional Ribonucleoprotein Complex (vRNP) of Lymphocytic Choriomeningitis Arenaviruses (LCMV): Viability assay - alamar blue signal for LCMV Primary Screen (AID 1347085; calls by dose curve; tested in HEK293 reporter line; note: series mostly up to about 57 µM; % is set by controls: 0 for no effect and ±100 for the full control effect; nearly all actives have a fitted effect of over 80% in size)
[7] = biological target: Nucleoprotein (Lymphocytic choriomeningitis virus (strain Armstrong)) (UniProt P09992); assay: qHTS for Inhibitors of the Functional Ribonucleoprotein Complex (vRNP) of Lymphocytic Choriomeningitis Arenaviruses (LCMV): LCMV Primary Screen - GLuc reporter signal (AID 1347086); note: series mostly up to about 57 µM; % is set by controls: 0 for no effect and ±100 for the full control effect; nearly all actives have a fitted effect of over 70% in size
[8] = biological target: Estrogen receptor (Homo sapiens) (UniProt P03372); assay: qHTS assay for small molecule agonists of estrogen receptor alpha signaling (AID 588514);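 note: 0% = vehicle only and 100% = reference agonist; nearly all actives have a fitted effect of over 70% in size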
Procedure, shortened: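 EC50 and efficacy came from Hill fits of beta-lactamase reporter signal (CCF4 dye, 2 h at room temperature) scaled between DMSO and 20 nM 17-beta-estradiol. Agonist mode: HEK293 ER-alpha-UAS-bla cells in charcoal/dextran-stripped serum medium, 18 h compound exposure at 37 C.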

[9] = biological target: Bile acid receptor (Homo sapiens) (UniProt Q96RI1); assay: qHTS assay for small molecule antagonists of farnesoid X receptor signaling (AID 588526); note: % is set by controls: 0 for no effect and ±100 for the full control effect
Procedure, shortened: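 Antagonist mode: titrated compounds tested against chenodeoxycholic acid stimulation (normalized to 50 uM CDCA and DMSO) in GeneBLAzer HEK293T cells for 16 h. Beta-lactamase read by CCF4 fluorescence; IC50 from Hill fits.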

[10] = biological target: Bile acid receptor (Homo sapiens) (UniProt Q96RI1); assay: qHTS assay for small molecule agonists of farnesoid X receptor signaling (AID 588527); conditions: HEK293T FXR-UAS-bla, beta-lactamase ratio, 16 h; activation: stronger effect = higher value;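 note: series mostly up to about 77 µM; 0% = vehicle basal and 100% = reference agonist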
Procedure, shortened: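 Read-out: beta-lactamase reporter fluorescence with CCF4 substrate in GeneBLAzer FXR-UAS-bla HEK293T cells, after 16 h compound exposure at 37 C. Response scaled between DMSO basal (0%) and chenodeoxycholic acid at 100 uM (100%).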

[11] = biological target: Glucocorticoid receptor (Homo sapiens) (UniProt P04150); assay: qHTS assay for small molecule agonists of glucocorticoid receptor signaling (AID 588532; active = well fitted curve in the direction sought with a large enough effect in the signal ratio, with a control signal flat; the % refers to the signal ratio;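 note: 100% = dexamethasone at 0.1 µM and 0% = DMSO only wells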); conditions: HeLa MMTV-bla, beta-lactamase ratio, agonist, 18 h; stronger effect = higher value; percent of dexamethasone control, DMSO zero
Procedure, shortened: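 Cells were plated and rested 3-5 h at 37 C, compounds were added in titration and incubated 18 h, then CCF4 substrate was loaded for 2 h at RT before reading blue/green fluorescence. EC50 came from Hill-equation fitting.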

[12] = biological target: Glucocorticoid receptor (Homo sapiens) (UniProt P04150); assay: qHTS assay for small molecule antagonists of glucocorticoid receptor signaling (AID 588533; active = well fitted inhibition curve with a large enough effect in the signal ratio, with a control signal flat, not every such curve was filed as active; the % refers to the signal ratio; note: % is set by controls: 0 for no effect and ±100 for the full control effect)
Procedure, shortened: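 Antagonist-mode qHTS: compound titrations added to GRE-bla HeLa cells, then dexamethasone 2 nM final; 18 h, 37 C. CCF4 FRET fluorescence normalized to dexamethasone and DMSO; IC50 from Hill fit.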

[13] = biological target: Peroxisome proliferator-activated receptor delta (Homo sapiens) (UniProt Q03181); assay: qHTS assay for small molecule agonists of peroxisome proliferator-activated receptor delta signaling (AID 588534);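 note: 0% = DMSO basal wells and 100% = positive control agonist at 10 µM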
Procedure, shortened: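 Agonist-mode beta-lactamase reporter readout (CCF4 dye, 2 h at RT) after 18 h at 37 °C exposure to a titration; Hill-equation fitting gave EC50 and maximal response.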

[14] = qHTS assay for small molecule antagonists of peroxisome proliferator-activated receptor delta signaling (AID 588535; active = well fitted inhibition curve with a large enough effect in the signal ratio, with a control signal flat, not every such curve was filed as active; the % refers to the signal ratio;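 for max response: cells co-treated with a PPAR-delta agonist as stimulator during compound exposure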); conditions: HEK293T PPARd-UAS-bla, beta-lactamase FRET ratio, 18 h; 460 nm channel
Procedure, shortened: (§1)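 Fluorescence from CCF4-loaded GeneBLAzer PPAR-delta-UAS-bla HEK293T cells (2 hrs RT loading) quantified reporter inhibition after an 18 hr, 37 C compound exposure across a titration.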

[15] = biological target: Peroxisome proliferator-activated receptor delta (Homo sapiens) (UniProt Q03181); assay: as above
Procedure, shortened: as §1

[16] = biological target: Peroxisome proliferator-activated receptor gamma (Homo sapiens) (UniProt P37231); assay: qHTS assay for small molecule agonists of peroxisome proliferator-activated receptor gamma signaling (AID 588536; active = well fitted curve in the direction sought with a large enough effect in the signal ratio, with a control signal flat, not every such curve was filed as active; the % refers to the signal ratio;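 note: 0% = DMSO basal wells and 100% = rosiglitazone at 2 µM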)
Procedure, shortened: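 Beta-lactamase reporter read-out: CCF4 fluorescence (ex 405, em 460/530 nm) after 2 h at RT. HEK293 GeneBLAzer cells were treated for 16 h at 37 C. Hill fits gave EC50 and efficacy versus 2 uM rosiglitazone (100%) and DMSO (0%).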

[17] = biological target: Vitamin D3 receptor (Homo sapiens) (UniProt P11473); assay: qHTS assay for small molecule antagonists of vitamin D receptor signaling (AID 588541);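 note: receptor activated by calcitriol during compound treatment; series mostly up to about 77 µM; % is set by controls: 0 for no effect and ±100 for the full control effect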
Procedure, shortened: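 VDR-UAS-bla HEK293T cells in 2% charcoal-stripped FBS were stimulated with 1-alpha,25-dihydroxyvitamin D3 (3 nM final) plus compound for 16 h at 37 C. The beta-lactamase CCF4 readout was normalized to 50 nM agonist and DMSO, and Hill fits gave IC50.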

[18] = biological target: Vitamin D3 receptor (Homo sapiens) (UniProt P11473); assay: qHTS assay for small molecule agonists of vitamin D receptor signaling (AID 588543);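 note: 0% = DMSO basal and 100% = reference agonist control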
Procedure, shortened: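 β-lactamase reporter, VDR-UAS-bla HEK293T, agonist mode. Cells plated 5 h at 37 °C, compound titration 16 h at 37 °C, CCF4 dye 2 h RT, ratio 460/530 nm. Hill fit → EC50, efficacy vs 50 nM 1α,25-(OH)2D3.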

[19] = qHTS assay for small molecule agonists of retinoid X receptor alpha signaling (AID 588544); conditions: HEK293T RXRa-UAS-bla, beta-lactamase reporter, 18 h; 530 nm emission;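 for activation: 0% = DMSO basal wells and 100% = reference agonist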
[20] = biological target: Retinoic acid receptor RXR-alpha (Homo sapiens) (UniProt P19793); assay: as above
[21] = biological target: Thyroid hormone receptor beta (Homo sapiens) (UniProt P10828); assay: qHTS assay for small molecule agonists of thyroid hormone receptor beta signaling (AID 588545)
Procedure, shortened: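 In this cell-based screen, titrated compounds act on HEK 293 cells held in medium with 2% charcoal/dextran FBS, NEAA and pyruvate for 18 hrs at 37 C. Responses are expressed relative to T3 (10 nM) as 100% and basal DMSO as 0%.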

[22] = qHTS assay for small molecule antagonists of retinoid X receptor alpha signaling (AID 588546; active = well fitted inhibition curve with a large enough effect in the signal ratio, with a control signal flat, not every such curve was filed as active; the % refers to the signal ratio;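 note: cells stimulated with 9-cis-retinoic acid as agonist; % is set by controls: 0 for no effect and ±100 for the full control effect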); conditions: HEK293T RXRa-UAS-bla, beta-lactamase ratio, antagonist mode; measured here: W530 green channel, cytotoxicity proxy
Procedure, shortened: (§2)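 Beta-lactamase reporter inhibition, read as CCF4 fluorescence ratio (ex 405, em 460/530 nm) after 2 h at RT. HEK293T UAS-bla cells, 2500/well, were stimulated with 9-cis-RA at 500 or 100 nM final alongside test compound for 18 h at 37 C.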

[23] = biological target: Retinoic acid receptor RXR-alpha (Homo sapiens) (UniProt P19793); assay: as above; conditions: HEK293T RXRa-UAS-bla, beta-lactamase ratio, antagonist mode
Procedure, shortened: as §2

[24] = qHTS assay for small molecule agonists of the antioxidant response element (ARE) signaling pathway (AID 651741; active = well fitted activation curve with a large enough effect in the signal ratio; the % refers to the signal ratio; note: % of control where 0% means no effect)
Procedure, shortened: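 Stably integrated ARE-beta-lactamase reporter HepG2 cells; 16 h compound incubation, 37 C; LiveBLAzer FRET substrate 2 h at room temperature; fluorescence intensity.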

[25] = qHTS assay for small molecule activators of the nuclear factor-kappa B (NF-kB) signaling pathway (AID 651749; active = well fitted activation curve with a large enough effect in the signal ratio; the % refers to the signal ratio; note: series mostly up to about 77 µM; % of control where 0% means no effect); conditions: NF-kB-bla ME-180 cells, beta-lactamase FRET ratio, 16 h; activation: stronger effect = higher value
Procedure, shortened: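 In this qHTS format, compounds acting as activators increase NF-kB-driven beta-lactamase in ME-180 cells, measured as disrupted FRET after 16 hr exposure at 37C and 5% CO2.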

[26] = qHTS assay for environmental chemicals that activate the Aryl hydrocarbon Receptor (AhR) signaling pathway (AID 651777; active = well fitted curve in the direction sought with a large enough effect; an effect the other way counts as inactive or inconclusive; note: % of control where 0% means no effect; nearly all actives have a fitted effect of over 15% in size); conditions: 1A2-DRE human hepatoma cells, luciferase, 24 h; activation: stronger effect = higher value
Procedure, shortened: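 AhR activation is scored as a rise in luciferase from a stable DRE–CYP1A2 promoter construct in human hepatoma cells. Treatment lasts 24 hr at 37 C; detection uses One-Glo after 30 min at room temperature.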

[27] = biological target: Peroxisome proliferator-activated receptor alpha (Homo sapiens) (UniProt Q07869); assay: qHTS assay for small molecule agonists of the peroxisome proliferator-activated receptor alpha (PPARalpha) signaling pathway (AID 651778; active = well fitted curve in the direction sought with a large enough effect; an effect the other way counts as inactive or inconclusive; note: % of control where 0% means no effect); conditions: PathHunter PPARalpha complementation, chemiluminescence, 6 h; stronger effect = higher value
Procedure, shortened: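 Enzyme-fragment complementation assay in which ligand-bound PPARalpha translocates and forms an active enzyme that generates chemiluminescence. Cells were plated overnight, exposed to compound for 6 hr at 37 C, and then given detection reagent for 60 min at room temperature.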

[28] = qHTS assay for small molecule agonists of the antioxidant response element (ARE) signaling pathway measured by Nrf2-dependant transcriptional activity - cell viability counter screen (AID 720653; active = well fitted curve in the direction sought with a large enough effect in the repeat runs; an effect the other way counts as inactive or inconclusive; note: % is set by controls: 0 for no effect and ±100 for the full control effect); conditions: ARE-bla HepG2 viability, CellTiter-Glo ATP luminescence, 16 h; max response: stronger effect = lower value
Procedure, shortened: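 ARE-bla HepG2 cells treated with compounds for 16 h at 37C; this counter screen measures viability as intracellular ATP by CellTiter-Glo luminescence after 30 min at room temperature.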

[29] = qHTS assay for cell viability of HEK293 cells (AID 743288; active = well fitted curve in the direction sought with a large enough effect; an effect the other way counts as inactive or inconclusive; note: % is set by controls: 0 for no effect and ±100 for the full control effect; nearly all actives have a fitted effect of over 50% in size); conditions: ATP luminescence (CellTiter-Glo), 18 h; max response: stronger effect = lower value
Procedure, shortened: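 ATP luminescence (CellTiter-Glo) reports metabolically competent cell number after parental HEK293 cells, 2,000/well, were treated with DMSO-dissolved compounds for 18 h at 37 C; reagent incubation 30 min, room temperature.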

[30] = qHTS assay for cell viability of the p53RE-bla HCT-116 cell line (AID 743292; active = well fitted curve in the direction sought with a large enough effect; an effect the other way counts as inactive or inconclusive; note: % is set by controls: 0 for no effect and ±100 for the full control effect; nearly all actives have a fitted effect of over 55% in size)
Procedure, shortened: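 Quantitative high-throughput format: compounds in DMSO were pinned onto p53RE-bla HCT-116 cells (4,000/well) and incubated 16 h at 37 C. Total intracellular ATP, read by CellTiter-Glo luminescence, reflects viable cell number.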

[31] = biological target: Nuclear receptor subfamily 1 group I member 2 (Rattus norvegicus) (UniProt Q9R1A7); assay: qHTS assay for small molecule activators of the rat pregnane X receptor (rPXR) signaling pathway (AID 651751; call rule not given here; note: 0% is about no effect); conditions: rPXR reporter cells, luciferase (One-Glo), 24 h
[32] = qHTS assay for small molecule activators of the human pregnane X receptor (PXR) signaling pathway (AID 720659; call rule not given here; note: 0% is about no effect)

Chain of Alpha-galactosidase (Coffea arabica) (Q42656 whole entry, looked up): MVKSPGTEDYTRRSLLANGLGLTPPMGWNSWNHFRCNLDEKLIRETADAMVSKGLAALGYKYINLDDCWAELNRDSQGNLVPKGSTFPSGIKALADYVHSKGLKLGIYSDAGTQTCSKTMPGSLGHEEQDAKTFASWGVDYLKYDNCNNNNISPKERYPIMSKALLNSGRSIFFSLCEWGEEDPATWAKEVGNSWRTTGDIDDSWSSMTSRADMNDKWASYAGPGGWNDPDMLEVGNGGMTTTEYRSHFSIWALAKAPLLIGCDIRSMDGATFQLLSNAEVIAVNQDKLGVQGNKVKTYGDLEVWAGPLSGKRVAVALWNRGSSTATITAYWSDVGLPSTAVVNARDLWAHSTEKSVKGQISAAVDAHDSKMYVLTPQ
Chain of Nucleoprotein (Lymphocytic choriomeningitis virus (strain Armstrong)) (P09992 whole entry, looked up): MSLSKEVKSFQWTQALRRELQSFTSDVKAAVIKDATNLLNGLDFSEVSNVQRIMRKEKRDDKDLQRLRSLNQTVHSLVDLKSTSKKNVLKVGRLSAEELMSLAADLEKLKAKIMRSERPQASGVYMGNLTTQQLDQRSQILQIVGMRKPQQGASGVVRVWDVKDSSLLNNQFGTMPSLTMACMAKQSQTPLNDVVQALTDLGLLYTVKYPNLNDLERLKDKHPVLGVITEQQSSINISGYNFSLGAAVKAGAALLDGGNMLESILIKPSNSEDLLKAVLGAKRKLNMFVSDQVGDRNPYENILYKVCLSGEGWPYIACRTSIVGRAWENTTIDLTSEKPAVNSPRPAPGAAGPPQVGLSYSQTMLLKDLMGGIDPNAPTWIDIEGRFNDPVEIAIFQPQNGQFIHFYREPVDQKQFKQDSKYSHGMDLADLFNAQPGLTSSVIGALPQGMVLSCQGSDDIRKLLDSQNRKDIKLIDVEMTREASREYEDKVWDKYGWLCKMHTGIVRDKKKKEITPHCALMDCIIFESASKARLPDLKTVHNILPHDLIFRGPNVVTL
Chain of Glucocorticoid receptor (Homo sapiens) (P04150 whole entry, looked up): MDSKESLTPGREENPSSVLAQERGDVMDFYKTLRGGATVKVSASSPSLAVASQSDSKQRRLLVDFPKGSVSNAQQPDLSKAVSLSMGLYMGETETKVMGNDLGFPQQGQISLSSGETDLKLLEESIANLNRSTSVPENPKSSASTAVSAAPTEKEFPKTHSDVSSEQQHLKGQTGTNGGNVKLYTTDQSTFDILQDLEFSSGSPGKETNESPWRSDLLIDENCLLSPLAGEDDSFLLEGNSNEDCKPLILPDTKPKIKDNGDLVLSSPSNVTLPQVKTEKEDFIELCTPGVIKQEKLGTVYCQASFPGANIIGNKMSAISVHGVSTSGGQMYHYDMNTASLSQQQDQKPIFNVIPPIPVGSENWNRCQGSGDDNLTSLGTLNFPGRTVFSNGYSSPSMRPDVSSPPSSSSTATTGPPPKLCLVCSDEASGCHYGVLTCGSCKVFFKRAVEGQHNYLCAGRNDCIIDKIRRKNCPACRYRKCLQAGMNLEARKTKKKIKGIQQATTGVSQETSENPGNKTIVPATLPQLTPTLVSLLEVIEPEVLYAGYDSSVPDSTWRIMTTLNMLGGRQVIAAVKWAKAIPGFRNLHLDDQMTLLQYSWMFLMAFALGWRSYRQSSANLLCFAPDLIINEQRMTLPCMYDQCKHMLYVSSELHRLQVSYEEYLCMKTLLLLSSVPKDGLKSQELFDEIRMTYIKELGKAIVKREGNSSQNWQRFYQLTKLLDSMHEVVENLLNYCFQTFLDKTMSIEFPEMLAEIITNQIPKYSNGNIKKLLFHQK
Chain of Peroxisome proliferator-activated receptor delta (Homo sapiens) (Q03181 whole entry, looked up): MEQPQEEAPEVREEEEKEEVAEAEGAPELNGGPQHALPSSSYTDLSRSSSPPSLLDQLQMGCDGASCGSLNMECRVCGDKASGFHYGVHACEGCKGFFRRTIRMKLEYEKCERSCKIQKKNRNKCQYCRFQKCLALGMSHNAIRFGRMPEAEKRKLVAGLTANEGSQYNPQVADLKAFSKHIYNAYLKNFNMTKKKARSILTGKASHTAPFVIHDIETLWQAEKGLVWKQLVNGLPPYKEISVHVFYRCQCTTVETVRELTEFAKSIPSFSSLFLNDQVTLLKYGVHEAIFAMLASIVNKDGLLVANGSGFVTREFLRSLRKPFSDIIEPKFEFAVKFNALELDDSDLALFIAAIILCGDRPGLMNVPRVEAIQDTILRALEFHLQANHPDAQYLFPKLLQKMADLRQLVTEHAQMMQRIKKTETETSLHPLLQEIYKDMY
Chain of Retinoic acid receptor RXR-alpha (Homo sapiens) (P19793 whole entry, looked up): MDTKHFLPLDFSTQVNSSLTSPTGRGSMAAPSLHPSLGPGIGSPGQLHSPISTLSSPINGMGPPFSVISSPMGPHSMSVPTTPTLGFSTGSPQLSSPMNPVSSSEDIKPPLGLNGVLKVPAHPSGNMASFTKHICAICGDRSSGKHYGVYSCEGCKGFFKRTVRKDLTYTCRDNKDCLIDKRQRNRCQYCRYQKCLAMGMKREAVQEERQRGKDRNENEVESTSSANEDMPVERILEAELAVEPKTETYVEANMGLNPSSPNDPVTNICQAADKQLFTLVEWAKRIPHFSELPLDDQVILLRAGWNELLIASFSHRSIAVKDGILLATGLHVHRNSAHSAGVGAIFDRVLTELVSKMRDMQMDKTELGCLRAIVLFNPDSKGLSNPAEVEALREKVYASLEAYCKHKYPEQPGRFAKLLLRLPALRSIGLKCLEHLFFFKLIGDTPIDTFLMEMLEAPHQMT
Chain of Bile acid receptor (Homo sapiens) (Q96RI1 whole entry, looked up): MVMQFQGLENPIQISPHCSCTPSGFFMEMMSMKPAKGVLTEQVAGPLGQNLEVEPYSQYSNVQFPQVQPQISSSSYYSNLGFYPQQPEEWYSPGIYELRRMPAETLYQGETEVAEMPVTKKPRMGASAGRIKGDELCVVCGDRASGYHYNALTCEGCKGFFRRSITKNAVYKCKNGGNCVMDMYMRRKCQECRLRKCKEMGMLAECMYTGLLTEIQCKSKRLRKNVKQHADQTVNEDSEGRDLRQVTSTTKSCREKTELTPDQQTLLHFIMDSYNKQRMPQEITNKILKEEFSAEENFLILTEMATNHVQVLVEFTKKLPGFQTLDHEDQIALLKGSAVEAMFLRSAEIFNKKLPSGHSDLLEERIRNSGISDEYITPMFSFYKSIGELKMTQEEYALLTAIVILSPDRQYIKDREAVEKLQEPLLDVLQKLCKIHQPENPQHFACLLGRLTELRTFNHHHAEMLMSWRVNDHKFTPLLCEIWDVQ
Chain of Vitamin D3 receptor (Homo sapiens) (P11473 whole entry, looked up): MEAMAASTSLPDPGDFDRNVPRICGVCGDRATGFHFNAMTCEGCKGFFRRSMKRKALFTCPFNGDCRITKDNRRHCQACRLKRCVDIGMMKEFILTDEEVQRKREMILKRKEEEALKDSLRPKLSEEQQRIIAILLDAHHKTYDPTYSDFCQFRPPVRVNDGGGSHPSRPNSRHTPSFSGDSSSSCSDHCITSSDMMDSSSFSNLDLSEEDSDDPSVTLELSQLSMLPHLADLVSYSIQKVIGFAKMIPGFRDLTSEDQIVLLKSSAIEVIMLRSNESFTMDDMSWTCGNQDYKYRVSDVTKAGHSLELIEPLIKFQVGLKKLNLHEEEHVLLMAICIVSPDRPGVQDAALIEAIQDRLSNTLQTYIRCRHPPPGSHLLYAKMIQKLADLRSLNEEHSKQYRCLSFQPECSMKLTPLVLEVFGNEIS
Chain of Estrogen receptor (Homo sapiens) (P03372 whole entry, looked up): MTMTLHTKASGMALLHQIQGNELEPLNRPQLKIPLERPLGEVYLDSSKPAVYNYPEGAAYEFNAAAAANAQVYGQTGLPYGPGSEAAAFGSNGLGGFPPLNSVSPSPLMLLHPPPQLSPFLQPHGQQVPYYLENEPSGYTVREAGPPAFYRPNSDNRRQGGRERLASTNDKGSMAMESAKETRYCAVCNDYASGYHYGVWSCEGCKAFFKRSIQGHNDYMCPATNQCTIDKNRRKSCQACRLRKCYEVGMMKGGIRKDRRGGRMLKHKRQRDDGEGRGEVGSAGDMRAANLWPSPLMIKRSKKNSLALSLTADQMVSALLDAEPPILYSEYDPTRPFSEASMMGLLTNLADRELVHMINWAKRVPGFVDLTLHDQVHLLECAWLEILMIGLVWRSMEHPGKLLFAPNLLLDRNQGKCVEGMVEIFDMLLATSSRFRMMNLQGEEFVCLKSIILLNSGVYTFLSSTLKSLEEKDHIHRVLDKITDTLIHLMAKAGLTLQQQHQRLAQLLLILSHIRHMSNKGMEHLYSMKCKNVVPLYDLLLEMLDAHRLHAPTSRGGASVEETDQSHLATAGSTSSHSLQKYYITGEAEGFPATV
Chain of Peroxisome proliferator-activated receptor gamma (Homo sapiens) (P37231 whole entry, looked up): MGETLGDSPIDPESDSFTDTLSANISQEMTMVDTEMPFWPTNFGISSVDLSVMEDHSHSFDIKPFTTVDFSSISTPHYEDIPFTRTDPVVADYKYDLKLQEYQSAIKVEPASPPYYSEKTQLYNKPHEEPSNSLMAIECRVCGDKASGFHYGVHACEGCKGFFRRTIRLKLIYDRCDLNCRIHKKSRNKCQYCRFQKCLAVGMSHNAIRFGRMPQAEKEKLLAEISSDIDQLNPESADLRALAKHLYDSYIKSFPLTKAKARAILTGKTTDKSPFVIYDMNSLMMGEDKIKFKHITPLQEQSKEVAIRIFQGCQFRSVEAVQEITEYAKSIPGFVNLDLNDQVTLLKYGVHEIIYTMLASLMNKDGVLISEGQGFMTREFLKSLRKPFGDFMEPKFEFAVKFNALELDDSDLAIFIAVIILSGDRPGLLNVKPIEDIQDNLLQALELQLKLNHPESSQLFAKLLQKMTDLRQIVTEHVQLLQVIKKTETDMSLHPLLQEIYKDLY

NC(=NCc1ccccc1)NC(=O)c1nc(Cl)c(N)nc1N
inactive: outcome [1] | outcome [2] | outcome [3] | Potency [4] | Potency [5] | Potency [6] | Potency [7]

CCOP(=S)(OCC)SCSCC
-4.53%: max response [22]
inactive: Potency [8] | Potency [9] | activation [10] 1.79% | activation [11] -1.34% | Potency [12] | Potency [13] | outcome [15] | outcome [16] | outcome [17] | Potency [18] | outcome [20] | Potency [21] | max response [23] -2.19% | Potency [24] | activation [25] -1.47% | activation [26] 2.07% | max response [27] -0.311% | max response [28] 6.11% | max response [29] -10.1% | outcome [30] | Potency [4] | Potency [5] | Potency [6] | Potency [7] | max response [31] 5.3% | outcome [32]
-8.57%: max response [19]
1.66%: max response [14]

O=c1c2ccccc2nc2n1CCc1c-2[nH]c2ccccc12
inactive: outcome [1] | outcome [2] | outcome [3] | Potency [4] | Potency [5] | Potency [6] | Potency [7]

— PubChem BioAssay (NCATS)
